# “And” between values parts separate entries of the source, which are not always exact repeats. Equal entries are not always repeated. Inconclusive results are not listed. Some of the results follow. The source made the active and inactive calls. Unless noted, calls follow the shape of the dose curve; as a rule, active = well fitted curve in the direction sought with a large enough effect; inconclusive = small, poorly fitted or top-dose-only effect, or another doubt; inactive = no such curve, though single readings can be large; an effect the other way counts as inactive or inconclusive.
# Assays:
# [1] = qHTS profiling for inhibitors of Plasmodium falciparum (3D7) proliferation (AID 743322);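 also: infected erythrocytes exposed to compound for 72 h before lysis; 100% = DMSO vehicle wells and 0% = 0.29 µM artemisinin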; details: P. falciparum 3D7 proliferation; at 28.7 µM (top of the series)
# Procedure, shortened: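 Parasite DNA was quantified by SYBR Green I fluorescence (ex 485, em 535 nm) after overnight lysis in saponin/Triton buffer at room temperature. Cultures at 0.3% parasitemia and 2.5% hematocrit were first exposed to compound for 72 h at 37 C; signals were normalised to artemisinin (0.29 uM) and vehicle wells.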
# [2] = qHTS profiling for inhibitors of Plasmodium falciparum (DD2) proliferation (AID 743323; call rule not given here); details: lower = more inhibition; at 28.7 µM (top of the series)
# Procedure, shortened: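 P. falciparum Dd2-infected erythrocytes (0.3% parasitemia, 2.5% hematocrit) exposed 72 h at 37 C, 5% CO2. Lysis with SYBR Green, overnight at room temperature, fluorescence 485/535 nm; normalized to 0.29 uM artemisinin and DMSO.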
# [3] = qHTS profiling for inhibitors of Plasmodium falciparum (HB3) proliferation (AID 743324); details: Plasmodium falciparum HB3 blood-stage proliferation; at 28.7 µM (top of the series);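 also: 100% = DMSO vehicle wells and 0% = artemisinin-treated control wells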
# Procedure, shortened: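 SYBR Green fluorescence (485 ex/535 em) of lysed cultures, incubated overnight at room temperature in the dark, quantifies parasite DNA. Infected erythrocytes at 0.3% parasitemia and 2.5% hematocrit were exposed 72 h; values normalized to DMSO and 0.29 uM artemisinin controls.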
# [4] = target: DNA polymerase eta (Homo sapiens) (UniProt Q9Y253); experiment: qHTS for Inhibitors of Polymerase Eta: Confirmatory Assay for Cherry-picked Compounds (AID 720502); details: Pol eta primer extension, TAMRA/BHQ fluorescence, 10 min; also: potency is read from the fitted curve at half-maximal effect
# Sequence of DNA polymerase eta (Homo sapiens) (Q9Y253 whole entry, looked up): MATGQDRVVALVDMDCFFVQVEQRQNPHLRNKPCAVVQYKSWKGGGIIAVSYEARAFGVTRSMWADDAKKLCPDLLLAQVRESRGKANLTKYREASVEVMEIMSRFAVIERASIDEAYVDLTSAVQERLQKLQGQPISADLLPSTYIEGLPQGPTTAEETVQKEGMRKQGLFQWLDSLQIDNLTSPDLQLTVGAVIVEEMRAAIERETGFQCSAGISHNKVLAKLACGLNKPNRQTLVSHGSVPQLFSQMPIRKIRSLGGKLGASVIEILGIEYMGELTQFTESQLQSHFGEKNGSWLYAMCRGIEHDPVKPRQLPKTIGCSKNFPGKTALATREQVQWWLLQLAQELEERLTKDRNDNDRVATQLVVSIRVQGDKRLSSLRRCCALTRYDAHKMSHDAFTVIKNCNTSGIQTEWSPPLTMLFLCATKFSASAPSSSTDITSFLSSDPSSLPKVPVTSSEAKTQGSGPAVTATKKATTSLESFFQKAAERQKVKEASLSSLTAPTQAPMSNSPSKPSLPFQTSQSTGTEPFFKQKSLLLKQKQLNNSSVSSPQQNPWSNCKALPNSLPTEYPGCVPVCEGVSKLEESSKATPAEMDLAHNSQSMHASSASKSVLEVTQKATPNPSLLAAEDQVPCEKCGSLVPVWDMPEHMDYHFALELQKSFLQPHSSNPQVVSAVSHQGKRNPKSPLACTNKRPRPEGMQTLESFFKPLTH
# Procedure, shortened: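 Strand-displacement fluorescence (525 nm excitation, 598 nm emission) was read kinetically at 0 and 10 min after adding 50 nM final TAMRA-reporter/BHQ-2-template substrate. Beforehand, 10 nM Pol eta had been exposed to compound for 15 min at room temperature.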
# [5] = qHTS Assay for Identifying Gametocytocidal Compounds (AID 743244);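 also: % is scaled to controls: 0 for no effect and ±100 for the full control effect; actives lower the fluorescent signal which means gametocytes are killed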; details: P. falciparum 3D7 stage III-V gametocytes, alamarBlue, 72 h; stronger effect = lower value
# Procedure, shortened: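 Viability read-out was resazurin reduction (alamarBlue, 24 h) measured at Ex 525/Em 598 nm. Beforehand, late-stage (III-V) 3D7 P. falciparum gametocytes at 20,000 cells/well were incubated with compound 72 h at 37C under 5% CO2.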
# [6] = target: DNA polymerase kappa (Homo sapiens) (UniProt Q9UBT6); experiment: qHTS for Inhibitors of Polymerase Kappa: Confirmatory Assay for Cherry-picked Compounds (AID 720501); details: purified Pol-kappa, fluorescent strand-displacement substrate; also: potency is read from the fitted curve at half-maximal effect
# Sequence of DNA polymerase kappa (Homo sapiens) (Q9UBT6 whole entry, looked up): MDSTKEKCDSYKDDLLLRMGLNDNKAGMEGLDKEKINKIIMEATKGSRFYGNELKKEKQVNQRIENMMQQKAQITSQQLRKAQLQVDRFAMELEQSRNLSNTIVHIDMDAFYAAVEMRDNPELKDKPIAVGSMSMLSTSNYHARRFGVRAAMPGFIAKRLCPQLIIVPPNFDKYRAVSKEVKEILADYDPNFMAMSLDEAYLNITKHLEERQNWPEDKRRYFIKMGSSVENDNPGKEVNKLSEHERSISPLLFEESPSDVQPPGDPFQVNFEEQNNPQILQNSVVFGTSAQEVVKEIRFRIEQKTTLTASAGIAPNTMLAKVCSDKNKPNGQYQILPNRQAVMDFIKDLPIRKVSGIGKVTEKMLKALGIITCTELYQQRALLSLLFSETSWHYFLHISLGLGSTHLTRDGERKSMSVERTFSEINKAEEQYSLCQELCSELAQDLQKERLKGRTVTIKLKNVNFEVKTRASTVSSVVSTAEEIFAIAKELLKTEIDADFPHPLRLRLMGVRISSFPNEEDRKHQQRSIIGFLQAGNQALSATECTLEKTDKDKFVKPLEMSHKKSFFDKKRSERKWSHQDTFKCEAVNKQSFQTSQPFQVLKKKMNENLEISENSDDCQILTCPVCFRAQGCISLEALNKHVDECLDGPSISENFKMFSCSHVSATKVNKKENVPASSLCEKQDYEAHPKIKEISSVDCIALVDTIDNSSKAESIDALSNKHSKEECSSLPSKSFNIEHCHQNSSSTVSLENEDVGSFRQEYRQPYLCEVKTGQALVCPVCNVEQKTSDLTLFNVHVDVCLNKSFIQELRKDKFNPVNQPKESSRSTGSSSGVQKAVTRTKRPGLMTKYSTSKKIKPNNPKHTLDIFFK
# Procedure, shortened: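 10 nM human Pol-kappa was preincubated with compound 15 min at room temperature, then 50 nM (final) primer/template substrate with TAMRA-labeled reporter strand and BHQ-2-labeled template added. Fluorescence (Ex 525, Em 598 nm) read at 0 and 10 min.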
# [7] = target: Cytochrome P450 2D6 (Homo sapiens) (UniProt P10635); experiment: qHTS Assay for Inhibitors and Substrates of Cytochrome P450 2D6 (AID 891); also: nearly all actives have a fitted effect of over 60% in size; also: potency is read from the fitted curve at half-maximal effect;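 as to activity change, negative = inhibition: luciferin methyl ether substrate demethylated by CYP2D6 with NADPH regeneration; % is scaled to controls: 0 for no effect and ±100 for the full control effect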
# Sequence of Cytochrome P450 2D6 (Homo sapiens) (P10635 whole entry, looked up): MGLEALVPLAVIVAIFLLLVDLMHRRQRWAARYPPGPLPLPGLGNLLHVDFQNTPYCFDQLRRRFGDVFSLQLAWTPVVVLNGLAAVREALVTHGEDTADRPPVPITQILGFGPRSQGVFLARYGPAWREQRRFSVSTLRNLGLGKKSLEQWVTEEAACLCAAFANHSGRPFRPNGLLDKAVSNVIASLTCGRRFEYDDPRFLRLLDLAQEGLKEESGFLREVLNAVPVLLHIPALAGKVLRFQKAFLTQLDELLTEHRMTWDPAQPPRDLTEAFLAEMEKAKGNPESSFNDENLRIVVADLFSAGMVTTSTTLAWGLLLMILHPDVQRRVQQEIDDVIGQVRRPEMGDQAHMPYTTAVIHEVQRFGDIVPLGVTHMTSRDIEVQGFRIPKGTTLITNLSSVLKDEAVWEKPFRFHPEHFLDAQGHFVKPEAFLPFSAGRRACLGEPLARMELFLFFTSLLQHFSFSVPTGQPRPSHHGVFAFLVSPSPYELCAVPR
# Procedure, shortened: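 Luminescent read-out of luciferin formed by 5 nM human CYP2D6 demethylating 30 uM Luciferin-ME EGE (Km level) over 60 min at room temperature after NADPH regeneration addition. Data normalized to full inhibition by 1.43 uM quinidine.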
# [8] = target: Cytochrome P450 2C19 (Homo sapiens) (UniProt P33261); experiment: qHTS Assay for Inhibitors and Substrates of Cytochrome P450 2C19 (AID 899); also: nearly all actives have a fitted effect of over 60% in size; also: potency is read from the fitted curve at half-maximal effect
# Sequence of Cytochrome P450 2C19 (Homo sapiens) (P33261 whole entry, looked up): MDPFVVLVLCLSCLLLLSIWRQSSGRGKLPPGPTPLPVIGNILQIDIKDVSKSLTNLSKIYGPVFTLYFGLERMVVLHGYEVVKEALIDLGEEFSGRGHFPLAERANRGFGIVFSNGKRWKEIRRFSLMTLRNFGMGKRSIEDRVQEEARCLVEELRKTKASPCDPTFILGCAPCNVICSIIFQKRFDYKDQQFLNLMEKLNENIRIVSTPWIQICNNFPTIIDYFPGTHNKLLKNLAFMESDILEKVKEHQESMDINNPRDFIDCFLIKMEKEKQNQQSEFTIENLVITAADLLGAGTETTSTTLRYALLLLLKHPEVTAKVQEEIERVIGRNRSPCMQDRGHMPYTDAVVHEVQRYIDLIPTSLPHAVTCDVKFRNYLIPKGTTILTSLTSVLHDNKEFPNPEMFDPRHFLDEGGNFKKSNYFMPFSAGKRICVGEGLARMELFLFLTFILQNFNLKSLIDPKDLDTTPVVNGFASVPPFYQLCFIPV
# Procedure, shortened: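 Signal comes from luciferase acting on luciferin released by CYP2C19-mediated hydroxylation of Luciferin-H EGE, 10uM (KM). Assay mix: 5nM enzyme, 50mM KPO4; 60 min at 37C with NADPH regeneration. Data normalized against 57uM ketoconazole.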
# [9] = target: Cytochrome P450 2C9 (Homo sapiens) (UniProt P11712); experiment: qHTS Assay for Inhibitors and Substrates of Cytochrome P450 2C9 (AID 883); also: nearly all actives have a fitted effect of over 60% in size; also: potency is read from the fitted curve at half-maximal effect; as to activity change, negative = inhibition: % is scaled to controls: 0 for no effect and ±100 for the full control effect
# Sequence of Cytochrome P450 2C9 (Homo sapiens) (P11712 whole entry, looked up): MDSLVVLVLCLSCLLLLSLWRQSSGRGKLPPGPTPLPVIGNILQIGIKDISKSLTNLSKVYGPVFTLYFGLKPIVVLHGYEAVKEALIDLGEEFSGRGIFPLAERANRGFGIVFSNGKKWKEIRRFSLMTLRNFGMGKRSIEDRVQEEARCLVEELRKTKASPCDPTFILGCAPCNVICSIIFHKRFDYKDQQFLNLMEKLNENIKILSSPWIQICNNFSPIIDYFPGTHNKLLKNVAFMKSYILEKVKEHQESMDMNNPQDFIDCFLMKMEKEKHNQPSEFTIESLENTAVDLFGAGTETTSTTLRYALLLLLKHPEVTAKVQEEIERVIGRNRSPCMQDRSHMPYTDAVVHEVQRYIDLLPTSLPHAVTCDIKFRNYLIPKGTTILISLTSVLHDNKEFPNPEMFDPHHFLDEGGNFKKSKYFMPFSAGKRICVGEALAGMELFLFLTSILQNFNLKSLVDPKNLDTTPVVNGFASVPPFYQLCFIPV
# Procedure, shortened: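 Signal: luciferase luminescence reporting luciferin produced by CYP2C9. Conditions: 10nM enzyme, Luciferin-H 100uM at KM, 25mM KPO4, 37C, 60 min NADPH-driven reaction. Reference: 57uM sulphaphenazole as 100% inhibition.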
# [10] = target: Cytochrome P450 3A4 (Homo sapiens) (UniProt P08684); experiment: qHTS Assay for Inhibitors and Substrates of Cytochrome P450 3A4 (AID 884); also: nearly all actives have a fitted effect of over 50% in size; also: potency is read from the fitted curve at half-maximal effect; as to activity change, negative = inhibition: % is scaled to controls: 0 for no effect and ±100 for the full control effect
# Sequence of Cytochrome P450 3A4 (Homo sapiens) (P08684 whole entry, looked up): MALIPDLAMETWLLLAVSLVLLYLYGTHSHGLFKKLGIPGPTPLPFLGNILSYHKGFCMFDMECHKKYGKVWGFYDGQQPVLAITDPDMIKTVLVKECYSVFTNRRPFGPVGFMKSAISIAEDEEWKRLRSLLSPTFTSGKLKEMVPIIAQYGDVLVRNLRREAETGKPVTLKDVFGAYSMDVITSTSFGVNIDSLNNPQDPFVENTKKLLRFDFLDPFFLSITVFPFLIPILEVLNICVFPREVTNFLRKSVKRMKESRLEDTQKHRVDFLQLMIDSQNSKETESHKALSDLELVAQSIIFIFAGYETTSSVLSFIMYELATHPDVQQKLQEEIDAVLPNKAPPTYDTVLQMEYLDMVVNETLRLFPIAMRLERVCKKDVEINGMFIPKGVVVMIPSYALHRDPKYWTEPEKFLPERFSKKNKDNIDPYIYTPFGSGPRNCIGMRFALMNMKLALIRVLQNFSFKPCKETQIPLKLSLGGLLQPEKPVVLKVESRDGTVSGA
# Procedure, shortened: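 Luminescent readout of luciferin produced by CYP3A4 (20 nM) dealkylation of Luciferin-PPXE, 25 uM (its KM). NADPH-driven reaction ran 60 min at RT after 10 min compound preincubation; data scaled to 57 uM ketoconazole as 100% inhibition.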
# [11] = target: Cytochrome P450 3A4 (Homo sapiens) (UniProt P08684); experiment: qHTS Assay for Activators of Cytochrome P450 3A4 (AID 885); also: nearly all actives have a fitted effect of over 65% in size
# Procedure, shortened: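 Human CYP3A4 dealkylates Luciferin-PPXE to luciferin, which luciferase detection converts to light. Substrate was at its KM (25uM), buffer 200mM KPO4, reaction 60 min at RT.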
smiles,measurement,setting,value
CC(C)(C)OC(=O)N[C@@H](Cc1ccc(O[S+](=O)([O-])c2ccccn2)cc1)C(=O)N1CCN(c2ccccc2)CC1,remaining parasite growth % (stronger effect = lower value),[1],5.22%
same,"activity, percent of control",[2],11.4%
same,"remaining proliferation (% of control), lower = more inhibition",[3],2.38%
Cc1nnc(SCC(=O)Nc2ccc(S(=O)(=O)Nc3ccc(Cl)nn3)cc2)s1,Potency,[4],53.6 µM (active)
O=C([C@H](Cc1ccc(O[S+](=O)([O-])c2ccccn2)cc1)N[S+](=O)([O-])c1cccnc1)N1CCN(c2ccccc2)CC1,remaining parasite growth % (stronger effect = lower value),[1],17.8%
same,"activity, percent of control",[2],17.9%
same,"remaining proliferation (% of control), lower = more inhibition",[3],2.38%
O=C1C(=O)c2ccccc2C(O)=C1C1CCCCC1,remaining parasite growth % (stronger effect = lower value),[1],3.7%
same,"activity, percent of control",[2],4.15%
same,"remaining proliferation (% of control), lower = more inhibition",[3],3.28%
O=C([C@@H](Cc1ccc(O[S+](=O)([O-])c2cccc3cccnc23)cc1)N[S+](=O)([O-])c1cccc2cccnc12)N1CCN(c2ccccc2)CC1,remaining parasite growth % (stronger effect = lower value),[1],0.884%
same,"activity, percent of control",[2],3.45%
same,"remaining proliferation (% of control), lower = more inhibition",[3],1.75%
O=C([C@H](Cc1ccc(OS(=O)(=O)c2cccc3cnccc23)cc1)NS(=O)(=O)c1cccc2cnccc12)N1CCN(c2ccccc2)CC1,remaining parasite growth % (stronger effect = lower value),[1],-0.827%
same,"activity, percent of control",[2],1.24%
same,"remaining proliferation (% of control), lower = more inhibition",[3],0.712%
O=C(O)[C@H]1/C(=C/CO)O[C@@H]2CC(=O)N21,max response,[5],8.98% (inactive)
CC(O)[C@@H]1NC(=O)[C@H](CCCCN)NC(=O)[C@@H](Cc2c[nH]c3ccccc23)NC(=O)[C@H](Cc2ccccc2)NC(=O)[C@@H](NC(=O)[C@H](N)Cc2ccccc2)CSSC[C@@H](C(=O)N[C@H](CO)[C@@H](C)O)NC1=O (some centres not stated),max response,[5],-8.72% (inactive)
C/C=C/C1=C(C(=O)O)N2C(=O)[C@@H](NC(=O)[C@H](N)c3ccc(O)cc3)[C@H]2SC1,max response,[5],9.08% (inactive)
CS(=O)(=O)c1ccc(-c2cnc(N)c(-c3ccc(C(F)(F)F)nc3)c2)cc1,remaining parasite growth % (stronger effect = lower value),[1],2.16%
same,"activity, percent of control",[2],8.27%
same,"remaining proliferation (% of control), lower = more inhibition",[3],4.13%
N[C@H]1CN(c2c(F)cc3c(=O)c(C(=O)O)cn(C4C[C@H]4F)c3c2Cl)CC12CC2 (some centres not stated),max response,[5],-6.9% (inactive)
CCc1nc2cccnc2n1-c1ccc(C(=O)O)cc1,Potency,[6],18.9 µM (active)
COc1cc(/C=C2/C(=O)NN(c3ccc(F)cc3)C2=O)cc([N+](=O)[O-])c1O,Potency,[6],37.7 µM (active)
CC1CCN(c2ccc(S(=O)(=O)Nc3cc(C(=O)O)cc(C(=O)O)c3)cc2[N+](=O)[O-])CC1,Potency,[4],60.1 µM (active)
O=C(OCc1ccccc1)N1CCN(C(=O)[C@H](Cc2ccc(O[S+](=O)([O-])c3cccc4cnccc34)cc2)N[S+](=O)([O-])c2cccc3cnccc23)CC1,remaining parasite growth % (stronger effect = lower value),[1],-0.959%
same,"activity, percent of control",[2],0.261%
same,"remaining proliferation (% of control), lower = more inhibition",[3],-0.068%
O=C([C@H](Cc1ccc(O[S+](=O)([O-])c2cccnc2)cc1)N[S+](=O)([O-])c1cccnc1)N1CCN(c2ccccc2)CC1,remaining parasite growth % (stronger effect = lower value),[1],15.8%
same,"activity, percent of control",[2],16.7%
same,"remaining proliferation (% of control), lower = more inhibition",[3],3.22%
COc1ccc(C#CC2C=CC(OC(C)=O)C(COC(C)=O)O2)cc1 (configuration not stated),Potency,[7],inactive
same,Potency,[8],inactive
C=C(C)C(=O)OCC1CN2C(CCC(C)C2c2ccc(Br)cc2)C(=O)O1 (configuration not stated),Potency,[7],inactive
same,Potency,[8],inactive
COc1ccc(OC2C=CC(C#Cc3ccccc3)OC2CO)cc1 (configuration not stated),Potency,[9],inactive
same,Potency,[10],3.98 µM (active)
same,"activity change, positive = activation",[11],-79.3% [at 11.4 µM] (inactive)
same,Potency,[7],inactive
CC(=O)c1ccc(C2C=CC(Oc3ccc(F)cc3C)C(CO)O2)cc1 (configuration not stated),Potency,[9],inactive
same,Potency,[10],3.16 µM (active)
same,"activity change, positive = activation",[11],-76.9% [at 11.4 µM] (inactive)
same,Potency,[7],inactive
C/C=C/OC(=O)NC(c1ccccc1)[C@@]1(C(=O)OC)CCCC1=O (some centres not stated),Potency,[9],inactive
same,Potency,[10],1 µM (active)
same,"activity change, positive = activation",[11],-81.6% [at 11.4 µM] (inactive)
same,Potency,[7],inactive
same,Potency,[8],1.26 µM (active)
COC(=O)C(C(C)=O)C(NC(=O)NCc1ccccc1)c1ccccc1 (configuration not stated),Potency,[9],inactive
same,Potency,[10],3.98 µM (active)
same,"activity change, positive = activation",[11],-69.4% [at 11.4 µM] (inactive)
same,Potency,[7],inactive
OCC1OC(/C=C\c2ccccc2)C=CC1Oc1ccc2c(c1)OCO2 (configuration not stated),Potency,[9],inactive
same,Potency,[10],0.398 µM (active)
same,"activity change, positive = activation",[11],-105% [at 11.4 µM] (inactive)
same,Potency,[7],3.98 µM (active)
same,Potency,[8],0.251 µM (active)
CCOC(=O)OCC1OC(C#Cc2ccc(F)cc2F)C=CC1OC(=O)OCC (configuration not stated),Potency,[9],inactive
same,Potency,[10],3.16 µM (active)
same,"activity change, positive = activation",[11],-75.6% [at 11.4 µM] (inactive)
same,Potency,[7],inactive
same,Potency,[8],inactive
COc1ccc(/C=C/NC(=O)Cc2ccc(OC)c(OC)c2)cc1,Potency,[9],inactive
same,Potency,[10],3.16 µM (active)
same,"activity change, positive = activation",[11],-57.1% [at 11.4 µM] (inactive) and -101% [at 11.4 µM] (inactive)
same,Potency,[7],inactive
same,Potency,[8],inactive
CC#CCOCC/C=C1/c2ccccc2C(OC)C1C (configuration not stated),Potency,[9],inactive
same,Potency,[10],3.98 µM (active)
same,"activity change, positive = activation",[11],-90.8% [at 11.4 µM] (inactive)
same,Potency,[7],inactive
same,Potency,[8],1 µM (active)
COC(=O)C1=C(C)N(Cc2ccccc2)[C@]23O[C@](C(=O)OC)(C(=O)N2C1c1ccccc1)C1CCCC(=O)C13 (some centres not stated),Potency,[9],inactive
same,"activity change, negative = inhibition",[10],-22.3% [at 11.4 µM] (inactive)
same,"activity change, positive = activation",[11],-50.6% [at 11.4 µM] (inactive)
same,Potency,[7],inactive
same,Potency,[8],inactive
Cc1cc2c(nc1C)CCCN2C[C@H](O)CN1CCCc2nc(-c3ccc(Br)cc3)ccc21,Potency,[9],2.51 µM (active)
same,Potency,[10],3.98 µM (active)
same,"activity change, positive = activation",[11],-65% [at 11.4 µM] (inactive) and -47.8% [at 11.4 µM] (inactive)
same,Potency,[7],3.16 µM (active)

# Reference: PubChem BioAssay (NCATS)
